In all, about 290,000 compounds went through this assay and about 27,000 (9.3%) were called active. This is one part of a sample in which actives are shown more often than they occur. A number with no mark means an inactive call. No stated cut-off is given here; in the data, active means inhibition mostly above about 28% (no sharp cut-off); inactive means mostly below about 43%.
Assay: A qHTS for Small Molecule Inhibitors of Shiga Toxin; further: 0% is about no effect
Details: Vero cells, Shiga toxin protein synthesis inhibition reporter; at 38.7 µM, hits give high values

Question: For `CCCOc1ccc(CNC(=O)C2CCN(c3nn4c(=O)cc(C)nc4s3)CC2)cc1`, which inhibition is on record?
Answer: -3.64%

Question: With `O=C(CSC1=NCCS1)Nc1nc(-c2ccccc2)cs1` as the molecule, how does the inhibition read?
Answer: 29.7%

Question: For `CCC(=O)N1c2ccc(S(=O)(=O)NCc3ccco3)cc2CC1C` (configuration not stated), which inhibition is on record?
Answer: 12.8%

Question: Which inhibition does the source give for `COc1ccc(CN(C)C(=O)Cc2ccsc2)c(OC)c1OC` here?
Answer: -10.3%

Question: With `O=C(CSc1nnnn1C1CCCC1)Nc1ccc2c(c1)OCCO2` as the molecule, how does the inhibition read?
Answer: 129% (active)

Question: For `Cn1c(SCC(=O)c2cccs2)nnc1-c1ccco1`, which inhibition is on record?
Answer: 58.7% (active)

Question: With `Cc1ccc2c(=O)cc(C(=O)NCCc3ccc(S(N)(=O)=O)cc3)oc2c1C` as the molecule, how does the inhibition read?
Answer: 3.06%

Question: With `CC(=O)c1cccc(NC(=O)c2cc(C)nn2-c2ccccc2)c1` as the molecule, how does the inhibition read?
Answer: 30.5%

Question: With `CCOC(=O)CSc1nc2sc3c(c2c(=O)[nH]1)CC(C)(C)OC3` as the molecule, how does the inhibition read?
Answer: -6.92%

Question: For `O=C(CSc1nnc2c(n1)[nH]c1ccccc12)NC1CCCCC1`, which inhibition is on record?
Answer: -11%

Question: For `COc1ccc(CNC(=O)C2CC(c3ccc(C(F)(F)F)cc3)=NO2)cc1` (configuration not stated), which inhibition is on record?
Answer: -4.35%

Question: Which inhibition does the source give for `Cc1cccc(C(=O)N2CCN(S(=O)(=O)N3CCCCC3)CC2)c1` here?
Answer: 12.6%

Question: For `CC(=O)N1CCN(c2ccccc2NC(=S)NC(=O)c2cc3ccccc3o2)CC1`, which inhibition is on record?
Answer: -6.04%

Question: With `CNC(=O)c1ccc2nc(NC(C)=O)sc2c1` as the molecule, how does the inhibition read?
Answer: 45.1% (active)

Question: For `Cc1ccc(C)c(-n2nnnc2SCC(=O)c2c(N)n(C)c(=O)n(C)c2=O)c1`, which inhibition is on record?
Answer: -10.4%

Question: Which inhibition does the source give for `COCCCN1C(=O)C(=O)/C(=C(/O)c2ccc(S(=O)(=O)N3CCOCC3)cc2)C1c1ccc(F)cc1` (configuration not stated) here?
Answer: -3.02%

Question: For `CCN1C(=O)/C(=C2\SC(N3CCCCC3)=NC2=O)c2ccccc21`, which inhibition is on record?
Answer: 52.1% (active)

Question: Which inhibition does the source give for `Cc1ccc(S(=O)(=O)N(Cc2ccccc2)c2ccccn2)cc1[N+](=O)[O-]` here?
Answer: 5.85%

Question: Which inhibition does the source give for `O=C(CC1NCCNC1=O)Nc1ccc(Oc2ccccc2)cc1` (configuration not stated) here?
Answer: 61.1% (active)

Question: For `CCOC(=O)C1(Cc2cccc(OC)c2)CCCN(C(=O)CCSC)C1` (configuration not stated), which inhibition is on record?
Answer: 81.2% (active)

Question: Which inhibition does the source give for `O=C(NCc1csc(-c2cccs2)n1)C1CC1` here?
Answer: 68.5% (active)

Question: For `Brc1ccc2nc(N3CCCC3)sc2c1`, which inhibition is on record?
Answer: 133% (active)

Question: For `COc1ccc(-n2ncc3c(SCC(=O)NNC(C)=O)ncnc32)cc1`, which inhibition is on record?
Answer: 25.6% (active)

Question: Which inhibition does the source give for `O=C(NNC(=O)c1ccccc1[N+](=O)[O-])Nc1ccccc1C(F)(F)F` here?
Answer: -6.67%

Question: For `CN1CCN(Cc2c(O)ccc3c2oc(=O)c2ccccc23)CC1`, which inhibition is on record?
Answer: 23.3%

Question: With `Cc1ccc2nc(-c3ccncc3)cc(C(=O)Nc3ccncc3)c2c1` as the molecule, how does the inhibition read?
Answer: 11.4%

Question: With `O=C(Nc1ccc2c(c1)C(=O)OC2)Nc1cccc2ccccc12` as the molecule, how does the inhibition read?
Answer: 12.8%

Question: For `Cc1cccc(C(=O)N2CCCN(C(=O)c3cccc(C)c3)CC2)c1`, which inhibition is on record?
Answer: 19.1%

Question: For `CC(=O)Oc1ccc(N(C(C)=O)S(=O)(=O)c2ccc3ccccc3c2)cc1Br`, which inhibition is on record?
Answer: 33.2%

Question: With `COc1ccc(N2CCN(C(=O)CNC(=O)c3ccc(Br)o3)CC2)cc1` as the molecule, how does the inhibition read?
Answer: -11.6%

Question: With `COc1ccc(C2CC(c3ccccc3)=NN2C(=O)c2ccc(Cl)c([N+](=O)[O-])c2)cc1` (configuration not stated) as the molecule, how does the inhibition read?
Answer: -3.59%

Question: Which inhibition does the source give for `COc1ccc(S(=O)(=O)NCC(=O)NC2CC2)cc1OC` here?
Answer: -5.35%

Question: With `COc1ccccc1NC(=O)C1=C(C)NC(=O)NC1c1ccc(C)s1` (configuration not stated) as the molecule, how does the inhibition read?
Answer: 1.28%

Question: With `COc1ccc(C2=NS(=O)(=O)N(C)C(C(=O)NC(C)c3ccccc3)=C2)cc1` (configuration not stated) as the molecule, how does the inhibition read?
Answer: 10.4%

Question: Which inhibition does the source give for `O=C1c2ccccc2C(=O)N1c1cccc2ccccc12` here?
Answer: 25.6%

Question: With `Cc1ccc(NC(=O)CNCc2ccccn2)cc1S(=O)(=O)N(C)C` as the molecule, how does the inhibition read?
Answer: 40.8%

Question: For `COc1cc(OC)c(C(=O)NC2CCCCCC2)cc1OC`, which inhibition is on record?
Answer: -10.7%

Question: With `Cc1cc(Cl)ccc1OCCCC(=O)NCc1ccncc1` as the molecule, how does the inhibition read?
Answer: 14.6%

Question: Which inhibition does the source give for `CC(C)C(NC(=O)c1ccc(Cl)cc1)C(=O)O` (configuration not stated) here?
Answer: -21.4%

Question: Which inhibition does the source give for `Cc1cccc(OCC(=O)NC2CC(C)(C)NC(C)(C)C2)c1` here?
Answer: 1.98%

Question: Which inhibition does the source give for `Cc1[nH]c2ccccc2c1/C=N/NC(=O)CNC(=O)c1ccc2c(c1)OCO2` here?
Answer: -14.9%

Question: With `CCc1cc(=O)oc2c(C)c(OCC(=O)NCCN3CCOCC3)ccc12` as the molecule, how does the inhibition read?
Answer: -2.76%

Question: Which inhibition does the source give for `COc1ccc(S(=O)(=O)NC(C)c2ccccc2)cc1C(=O)N1CCCCC1` (configuration not stated) here?
Answer: -7.47%

Question: For `CCn1cc(CN2CCC(C(=O)Nc3cccc(-c4cccc(Cl)c4)c3)CC2)c(C)n1`, which inhibition is on record?
Answer: -29.7%

Question: For `O=C(O)C1CCCN1C1=NS(=O)(=O)c2ccccc21` (configuration not stated), which inhibition is on record?
Answer: -13.3%

Question: Which inhibition does the source give for `Cc1ccc(NC(=O)CN(C)C(=O)c2ccc(Br)o2)cc1` here?
Answer: 24.8%

Question: Which inhibition does the source give for `Cc1ccc(OCCOc2cccc(/C=N/NC(N)=O)c2)cc1` here?
Answer: 56.6% (active)

Question: Which inhibition does the source give for `Cc1cccc(NC(=O)CSc2nc3[nH]ncc3c(=O)[nH]2)c1` here?
Answer: -11.6%

Question: For `N=c1oc2ccccc2cc1C(=O)N/N=C/c1ccccc1`, which inhibition is on record?
Answer: 76.3% (active)

Question: For `CC(C)c1ccc(N(C(=O)c2ccco2)C(C(=O)NC2CCCC2)c2cccnc2)cc1` (configuration not stated), which inhibition is on record?
Answer: 22.5%

Question: For `Cc1ccc(NC(=O)c2cc(-c3ccc(C)o3)nc3ccccc23)nc1`, which inhibition is on record?
Answer: -4.51%

Question: With `CCC(C)Sc1nnc(-c2c[nH]c3ccccc23)n1CCOC` (configuration not stated) as the molecule, how does the inhibition read?
Answer: 11.2%

Question: Which inhibition does the source give for `COc1ccccc1N(CC(=O)NC1CCCC1)C(=O)C1(C)CC(=O)N=C2C=CC(C)=CN21` (configuration not stated) here?
Answer: -13.3%

Question: Which inhibition does the source give for `CNC(=O)c1cc2c(ccc3ccccc32)oc1=N` here?
Answer: 30.1%

Question: With `COc1ccccc1OCC(=O)Nc1c2c(nn1-c1ccc(F)cc1)CS(=O)(=O)C2` as the molecule, how does the inhibition read?
Answer: -5.46%

Question: With `CCOC(=O)CSc1nnc(-c2ccco2)n1C` as the molecule, how does the inhibition read?
Answer: -1.54%

Question: With `CC(=O)Nc1ccc(S(=O)(=O)Nc2cc(C)cn(Cc3ccc(C)cc3)c2=O)cc1` as the molecule, how does the inhibition read?
Answer: 20.8%

Question: For `Cc1ccc(-c2csc(N3CCN(c4cc5c(cc4Cl)nc(-c4ccncc4)n5CCOCCO)CC3)n2)cc1`, which inhibition is on record?
Answer: -3.86%

Question: With `Cc1ccc(CN2C(=O)N/C(=C/c3cc(C)n(-c4ccccn4)c3C)C2=O)cc1` as the molecule, how does the inhibition read?
Answer: 31.1%

Question: Which inhibition does the source give for `COc1ccc(-c2onc3ccc(C(C)=O)cc23)cc1` here?
Answer: -4.4%

Question: With `COc1ccc(C2(O)C(=O)Nc3ccccc32)cc1` (configuration not stated) as the molecule, how does the inhibition read?
Answer: -10.8%

Question: Which inhibition does the source give for `O=C(Nc1ccccc1N1CCCCC1)c1cccc(F)c1` here?
Answer: 16.3%

Reference: PubChem BioAssay AID2315 (National Center for Advancing Translational Sciences (NCATS), 2010)
